From PubChem
SW480 rerep: inducers of DNA re-replication in SW480 colon cancer cells | SW480 DNA re-replication, Hoechst DNA content imaging, 48 h | Potency, µM (series often up to 46.1 µM), inactives show at the highest dose re-replication activation, hits mostly activators | 1.8% of 340,000 active | AID 624297; further: potency means the concentration at half of the fitted maximal effect; % of control where 0% means no effect; nearly all actives have a fitted effect of over 55% in size
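Per well, 250 cells were exposed to pinned compound for 48 hr. Nuclear DNA was visualised with Hoechst (40 min, 37 C) and total object intensity recorded by fluorescence scanning.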
KB-V1 cytotox: kills drug-selected multidrug resistant KB-V1 cells | KB-V1 MDR cells viability, CellTiter-Glo, 72 h | Potency, µM (doses to about 46.1 µM), most hits filed as cytotoxic | 3.4% of 400,000 active | AID 1347076; further: potency means the concentration at half of the fitted maximal effect; on the % scale 0 is the no-effect control and ±100 the full control effect; nearly all actives have a fitted effect of over 60% in size
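Cytotoxicity via CellTiter-Glo luminescence after 72 h compound exposure at 37 degrees C. Cells: drug-selected KB-V1 line, DMEM phenol-red free plus 10% FBS. Compounds tested at multiple concentrations; normalized data fitted to concentration-effect curves.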
KCNH2 WT inh: blocks the wildtype human KCNH2 potassium channel; 0.37% of 340,000 active; AID 720551; Q12809; U2OS, BacMam KCNH2, thallium flux FluxOr; stronger effect = lower value; activity change, % at 1.84 µM;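 active means maximum activity change below -70%; inconclusive means maximum activity change between -70% and -50%; inactive means maximum activity change above -50%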; further: on the % scale 0 is the no-effect control and ±100 the full control effect
Target sequence (Q12809 whole entry, looked up): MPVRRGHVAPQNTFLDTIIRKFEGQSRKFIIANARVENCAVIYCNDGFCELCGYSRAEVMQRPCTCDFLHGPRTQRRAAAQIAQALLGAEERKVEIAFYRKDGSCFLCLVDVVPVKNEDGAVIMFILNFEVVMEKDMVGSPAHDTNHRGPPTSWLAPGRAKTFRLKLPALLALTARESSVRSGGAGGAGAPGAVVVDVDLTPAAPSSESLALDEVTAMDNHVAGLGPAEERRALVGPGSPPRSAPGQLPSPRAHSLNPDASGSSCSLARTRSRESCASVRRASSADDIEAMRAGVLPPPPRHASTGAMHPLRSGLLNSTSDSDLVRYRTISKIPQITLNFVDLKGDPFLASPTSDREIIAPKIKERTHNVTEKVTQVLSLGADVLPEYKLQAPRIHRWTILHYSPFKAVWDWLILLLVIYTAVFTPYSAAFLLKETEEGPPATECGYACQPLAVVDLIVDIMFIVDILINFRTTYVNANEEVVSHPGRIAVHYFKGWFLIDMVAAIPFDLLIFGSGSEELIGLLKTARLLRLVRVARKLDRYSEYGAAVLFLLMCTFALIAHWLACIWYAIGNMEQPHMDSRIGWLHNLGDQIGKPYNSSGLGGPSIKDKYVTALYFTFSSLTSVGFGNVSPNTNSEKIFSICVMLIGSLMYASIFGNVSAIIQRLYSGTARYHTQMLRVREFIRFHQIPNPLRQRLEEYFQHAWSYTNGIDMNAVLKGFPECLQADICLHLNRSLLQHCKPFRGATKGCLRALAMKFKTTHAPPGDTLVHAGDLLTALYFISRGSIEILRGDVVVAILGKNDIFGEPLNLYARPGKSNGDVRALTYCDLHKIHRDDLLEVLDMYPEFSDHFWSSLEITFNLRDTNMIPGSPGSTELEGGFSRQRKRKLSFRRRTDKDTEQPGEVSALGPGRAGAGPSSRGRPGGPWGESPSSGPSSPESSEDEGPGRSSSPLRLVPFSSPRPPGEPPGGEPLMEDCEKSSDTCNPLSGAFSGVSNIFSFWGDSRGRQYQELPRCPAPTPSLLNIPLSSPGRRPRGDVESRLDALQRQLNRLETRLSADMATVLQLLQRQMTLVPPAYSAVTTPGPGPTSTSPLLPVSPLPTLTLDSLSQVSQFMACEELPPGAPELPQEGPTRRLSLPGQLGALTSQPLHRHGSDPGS
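U2OS cells were transduced with wild-type KCNH2 virus (2.03 x 10^8 / mL) for 4 h at room temperature, then cultured overnight at 37 C. Thallium flux was read with FluxOr dye. Rate constants were normalized to DMSO controls.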
KCNH2 3.1 inh: KCNH2 3.1 (human) potassium channel inhibition; U2OS KCNH2 3.1, thallium flux FluxOr; stronger effect = lower value; activity change, % (tested at about 1.8 µM); 0.95% of 340,000 active; AID 720553;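 active means maximum activity change below -70%; inconclusive means maximum activity change from -70% to -50%; inactive means maximum activity change above -50%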;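 further: thallium influx rate constant from kinetic fluorescence after stimulation buffer; on the % scale 0 is the no-effect control and ±100 the full control effect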
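We transduce U2OS cells with the mutant 3.1 virus, culture them overnight, load FluxOr with Red40 quencher for 45 min, then add stimulation buffer and read kinetically for 2 min to derive a normalized rate constant.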
KB-3-1 tox: KB-3-1 parental cell cytotoxicity; Potency, µM (highest dose often 46.1 µM), most hits filed as cytotoxic; KB-3-1 viability, CellTiter-Glo ATP luminescence, 72 h; 1.4% of 400,000 active; further: potency means the concentration at half of the fitted maximal effect; on the % scale 0 is the no-effect control and ±100 the full control effect; nearly all actives have a fitted effect of over 60% in size
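Using CellTiter-Glo luminescence, growth of non-resistant KB-3-1 adenocarcinoma cells is assessed 72 h after pin-tool compound addition at 37 °C. Normalized responses across the concentration series yield fitted curves.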
MCF10A rereplic: inducers of DNA re-replication in MCF 10A breast cells. MCF 10A DNA re-replication, Hoechst nuclear intensity, 48 h. Potency, µM (series often up to 46.1 µM), for the others: at the highest dose activity, positive = re-replication, actives largely listed as activators. 2.9% of 350,000 active; further: potency means the concentration at half of the fitted maximal effect; % of control where 0% means no effect; nearly all actives have a fitted effect of over 50% in size
Active calls of the source: *; [ ] = remark or other dose. Hits are enriched below; roughly 7.6% of the tested compounds scored in any of these assays. Unless noted, the call rests on the fitted dose curve; in most records, active means well fitted curve in the direction sought with a large enough effect; inconclusive means small, poorly fitted or top-dose-only effect, or another doubt; inactive means no such curve, though single readings can be large; an effect the other way counts as inactive or inconclusive.

For CCn1nc(C)c(/C=N/NC(=O)Cn2cncn2)c1C the results were SW480 rerep -5.4%, KB-V1 cytotox inactive, KCNH2 WT inh 9.8, KCNH2 3.1 inh inconclusive, KB-3-1 tox inactive and MCF10A rereplic -14.2%.
COc1ccc(OC)c(/C=C/C(=O)N2CCCc3ccccc32)c1 was read as SW480 rerep 10.4%, KB-V1 cytotox inconclusive, KCNH2 WT inh -6.0, KCNH2 3.1 inh 11.3, KB-3-1 tox inactive and MCF10A rereplic -0.1%.
`C=CCn1c(-c2cccn(Cc3cccc(Cl)c3)c2=O)n[nH]c1=S` gave SW480 rerep -4.1%, KB-V1 cytotox 23.1µM*, KCNH2 WT inh 4.6, KCNH2 3.1 inh 7.8, KB-3-1 tox inactive and MCF10A rereplic 5.8%.
`Cc1ccc(C(=O)CSc2nc(-c3ccccc3)cc(=O)[nH]2)cc1` gave SW480 rerep -12.3%, KB-V1 cytotox inactive, KCNH2 WT inh -91.4*, KCNH2 3.1 inh 0.1, KB-3-1 tox inactive and MCF10A rereplic -5.4%.
O=S(=O)(Nc1ccc2c(c1)nc1n2CCN(Cc2ccccc2)C1)c1ccc(Cl)cc1 was read as SW480 rerep inconclusive, KB-V1 cytotox inactive, KCNH2 WT inh -1.9, KCNH2 3.1 inh -25.2, KB-3-1 tox inconclusive and MCF10A rereplic inconclusive.
For CCOC(=O)c1c(-c2ccccc2)oc2ccc(N(C(C)=O)S(=O)(=O)c3ccccc3)cc12 the results were KB-V1 cytotox inactive and KB-3-1 tox inactive.
Screening Cc1cccc(C)c1NC(=O)CCCSc1nnc(-c2ccc(F)cc2)n1-c1ccccc1 returned SW480 rerep 1.6%, KB-V1 cytotox 2.31µM*, KCNH2 WT inh -0.5, KCNH2 3.1 inh -0.7, KB-3-1 tox 16.4µM* and MCF10A rereplic inconclusive.
Screening COc1ccc(O)c(C(=O)c2coc(=N)c(C(=O)Nc3ccc(SC(F)F)cc3)c2)c1 returned SW480 rerep 0.3%, KB-V1 cytotox 23.1µM*, KCNH2 WT inh -4.8, KCNH2 3.1 inh inconclusive, KB-3-1 tox inactive and MCF10A rereplic 29.3%.
For CCOC(=O)COc1ccc(Br)cc1/C=C\c1[nH]c(=O)[nH]c(=O)c1[N+](=O)[O-] the results were SW480 rerep inconclusive, KB-V1 cytotox inactive, KCNH2 WT inh -2.5, KCNH2 3.1 inh -1.1, KB-3-1 tox inactive and MCF10A rereplic 8.2µM*.
Screening CCC(C)(C)n1nnnc1CN(Cc1cc2cc(OC)ccc2[nH]c1=O)C1CCCC1 returned SW480 rerep inconclusive, KB-V1 cytotox 18.4µM*, KCNH2 WT inh 0.0, KCNH2 3.1 inh -45.3, KB-3-1 tox inactive and MCF10A rereplic 5.8µM*.
`Cc1ccc(-n2nnnc2Sc2ccc(S(=O)(=O)NCCN(C)C)cc2[N+](=O)[O-])cc1` gave SW480 rerep 8.2µM*, KB-V1 cytotox inconclusive, KCNH2 WT inh 5.6, KCNH2 3.1 inh 2.6, KB-3-1 tox inactive and MCF10A rereplic inconclusive.
Screening O=C(N/N=C/c1ccc(Br)s1)c1cccs1 returned SW480 rerep 2.6%, KB-V1 cytotox inactive, KCNH2 WT inh -1.7, KCNH2 3.1 inh -20.9, KB-3-1 tox inconclusive and MCF10A rereplic 2.7%.
Cc1cc(C)cc(OCC(=O)N2N=C(c3cccnc3)CC2(O)C(F)(F)F)c1 (centres undefined) was read as SW480 rerep 13.3%, KB-V1 cytotox inconclusive, KCNH2 WT inh 1.8, KCNH2 3.1 inh 6.4, KB-3-1 tox inactive and MCF10A rereplic 4.7%.
Screening CC(=O)Nc1ccc2c(c1)Cc1c-2cc(Cl)c(NC(C)=O)c1Cl returned SW480 rerep -8.5%, KB-V1 cytotox inactive, KCNH2 WT inh -7.9, KCNH2 3.1 inh -12.1, KB-3-1 tox inactive and MCF10A rereplic 8.4%.
`O=C(c1cc(Br)c(Br)s1)N1CCOCC1` gave SW480 rerep 3.3%, KB-V1 cytotox inconclusive, KCNH2 WT inh -201.0*, KCNH2 3.1 inh 7.1, KB-3-1 tox inactive and MCF10A rereplic -0.1%.
For Cc1cccc(C2CC(c3ccccc3)=NN2c2ccc(S(N)(=O)=O)cc2)c1 (centres undefined) the results were KB-V1 cytotox inactive and KB-3-1 tox inactive.
For O=C(NCc1cccnc1)c1cc(-c2ccc(Cl)cc2)oc1C(F)(F)F the results were SW480 rerep 1.7%, KB-V1 cytotox inactive, KCNH2 WT inh 3.8, KCNH2 3.1 inh 2.5, KB-3-1 tox inactive and MCF10A rereplic 0.0%.
`O=C1N/C(=C\c2ccc(O)cc2)C(=O)c2ccccc21` gave SW480 rerep 12.6µM*, KB-V1 cytotox inactive, KCNH2 WT inh -22.0, KCNH2 3.1 inh -1.5, KB-3-1 tox inconclusive and MCF10A rereplic 3.16µM*.
Screening CCOC(=O)c1cccc(NC(=O)CSc2nc3ccccc3c(=O)n2CC)c1 returned SW480 rerep -7.7%, KB-V1 cytotox 2.31µM*, KCNH2 WT inh 12.6, KCNH2 3.1 inh 14.3, KB-3-1 tox inactive and MCF10A rereplic 3.7%.
O=C1C(=O)C(c2ccc(O)cc2O)Oc2cc(O)cc(O)c21 (centres undefined) was read as KB-V1 cytotox inactive and KB-3-1 tox inactive.
Screening O=C(C1CCC(Cn2c(=S)[nH]c3ccccc3c2=O)CC1)N1CCOCC1 (centres undefined) returned SW480 rerep -6.5%, KB-V1 cytotox 23.1µM*, KCNH2 WT inh -0.2, KCNH2 3.1 inh 13.4, KB-3-1 tox inconclusive and MCF10A rereplic -0.7%.
Screening COc1cc2c(cc1OC)C(c1cc(Br)ccc1F)N(C(=O)CCl)CC2 (centres undefined) returned SW480 rerep 14.1%, KB-V1 cytotox inactive, KCNH2 WT inh -6.7, KCNH2 3.1 inh 22.5, KB-3-1 tox inconclusive and MCF10A rereplic 3.26µM*.
C=CCn1c2ccccc2c(=O)c2cc(C#CC[C@@H](C)O)ccc21 was read as SW480 rerep 0.3%[9.22 µM], KB-V1 cytotox inactive, KCNH2 WT inh 16.7, KCNH2 3.1 inh -1.9, KB-3-1 tox inactive and MCF10A rereplic 91.7%.
Cc1ccc(S(=O)(=O)N(CC(=O)Nc2cccc([N+](=O)[O-])c2)C(=O)N2CCN(C)CC2)cc1 was read as SW480 rerep 12.5%, KB-V1 cytotox inactive, KCNH2 WT inh -5.5, KCNH2 3.1 inh -1.0, KB-3-1 tox inactive and MCF10A rereplic -11.7%.
Screening COC(=O)Cn1ccc(-c2ccc(Cl)cc2)c(C#N)c1=O returned SW480 rerep -3.6%, KB-V1 cytotox inactive, KCNH2 WT inh -1.5, KCNH2 3.1 inh -114.2*, KB-3-1 tox inactive and MCF10A rereplic -0.2%.
For CC(=O)c1c(C)oc2ccc(N(C(C)=O)S(=O)(=O)c3ccc(Br)cc3)cc12 the results were SW480 rerep -5.0%, KB-V1 cytotox inconclusive, KCNH2 WT inh 2.6, KCNH2 3.1 inh 0.7, KB-3-1 tox inactive and MCF10A rereplic inconclusive.
